Compound activity from PubChem.
In the library only some 3.6% were active in any assay of this set; here they are far more common.
bCat KO growth – beta-catenin-lacking colon tumor cell growth suppression; HCT116 beta-catenin knockout viability, CellTiter-Glo, 60 h; stronger effect = lower value; viability, % at 10 µM; 140,000 compounds, 1.5% hits;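 active = viability at or under a set limit, the compound median less 4 SD, cut at about 6% in these data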;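 note: 0% = Hyamine 1622 control at 20 µM and 100% = untreated cell control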
WT yeast gro inh – growth inhibition of WT yeast, mitochondrial fusion screen | mitochondrial fusion phenotypic screen, WT strain | inhibition, % at 10 µM | 190,000 compounds, 2.1% hits | AID 1362; in the data active = inhibition above about 58%; tested in S. cerevisiae
DAT uptake mod – modulates human dopamine transporter uptake under cocaine | Q01959 | LLC-PK1 hDAT cells, [14C]-dopamine uptake with cocaine IC80; actives deviate in either direction | B-score at 10 µM | 110,000 compounds, 1.3% hits | AID 449768;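 active = Z score or B-score, a plate-position-corrected score, falls beyond the plate's 99.7% confidence bounds, in either direction; inactive = both scores lie inside the 99.7% bounds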;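 note: scored against the spread of the other compound wells on the same plate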
Target sequence (Q01959 whole entry, looked up): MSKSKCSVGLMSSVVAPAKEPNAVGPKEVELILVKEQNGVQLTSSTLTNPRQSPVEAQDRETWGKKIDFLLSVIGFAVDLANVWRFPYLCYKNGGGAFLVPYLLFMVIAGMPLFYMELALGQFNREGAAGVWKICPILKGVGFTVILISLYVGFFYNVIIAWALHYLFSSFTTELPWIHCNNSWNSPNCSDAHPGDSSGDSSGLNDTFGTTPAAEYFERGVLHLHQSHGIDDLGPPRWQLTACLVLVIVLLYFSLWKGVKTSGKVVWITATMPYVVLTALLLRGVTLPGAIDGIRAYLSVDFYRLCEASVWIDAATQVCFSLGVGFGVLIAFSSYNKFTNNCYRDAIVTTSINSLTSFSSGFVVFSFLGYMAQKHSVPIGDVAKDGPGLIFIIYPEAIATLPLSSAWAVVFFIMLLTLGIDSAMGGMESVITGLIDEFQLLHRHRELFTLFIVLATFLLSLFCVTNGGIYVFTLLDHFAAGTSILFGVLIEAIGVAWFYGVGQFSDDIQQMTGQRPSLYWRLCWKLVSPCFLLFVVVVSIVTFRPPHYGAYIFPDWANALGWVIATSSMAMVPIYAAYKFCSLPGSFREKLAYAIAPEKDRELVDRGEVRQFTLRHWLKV
PTEN del growth – growth suppressors of cells with PTEN tumor suppressor deletion. HCT116 PTEN-null viability, CellTiter-Glo, 60 h; stronger effect = lower value. 140,000 compounds, 1.2% hits. viability, % at 10 µM. AID 827;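 active = viability at or below a set limit, 4 SD under the median of all tested compounds, cut at about 3.7% in these data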;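 note: PTEN knockout HCT116 line with beta catenin targeted HCT116 as companion control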
* marks the source's active call; other numbers are inactive results; / = no result given.

SMILES	bCat KO growth	WT yeast gro inh	DAT uptake mod	PTEN del growth
O=C(C1=C[C@@H](c2ccc3c(c2)OCO3)C[C@@H](OCCCCO)O1)N1CCN(Cc2ccc3c(c2)OCO3)CC1	/	-3.4	1.14	/
COc1ccccc1C(CC(=O)c1ccccc1)CC(=O)c1ccccc1	/	31.2	/	/
CCCC1(CCC)NC(=O)N(CC(=O)Nc2cccc(OC)c2)C1=O	95.0	63.8*	0.706	98.7
Cc1cc(C)c[n+](-c2nc3ccccc3nc2[N-]S(=O)(=O)c2ccc(Br)s2)c1	74.6	-6.5	/	65.2
NC(=S)N/N=C/c1coc2c(ccc3ccccc32)c1=O	85.6	-2.8	/	93.4
CSc1nc(N)nc(SCCS(=O)(=O)c2ccc(Cl)cc2)c1C#N	35.1	33.0	6.07*	30.4
OC1CCCN(c2c3c(nc4cc(-c5cccc(F)c5)nn24)CCCC3)C1 (centres undefined)	/	69.4*	/	/
COc1cccc(C2=NNC(=NCc3ccccc3)SC2)c1	/	6.1	/	/
COc1ccc(CCNC(=S)Nc2ccccc2C)cc1	79.1	1.1	-0.287	81.7
COc1ccccc1NC(=S)N(Cc1ccc(C)cc1)Cc1cccnc1	/	74.2*	/	/
CCC(=NCc1ccc(Cl)c(Cl)c1)c1nc(-c2ccco2)oc1O	82.8	66.6*	/	71.1
O=[N+]([O-])c1ccc(-c2cnc(SC(c3ccccc3)c3ccccc3)[nH]2)cc1	3.9*	48.3	/	22.7
CN1CC(c2ccccc2)C2(SC(=S)N(Cc3ccco3)C2=O)C12C(=O)Nc1ccccc12 (centres undefined)	60.5	79.7*	0.0675	69.2
CC1CCC(C(C)C)C(OCC(O)CNC(C)(C)C)C1 (centres undefined)	/	7.2	/	/
CCC(C)(C(=O)Nc1ccc2c(c1)OCCO2)N(C(C)=O)c1ccc(C(N)=O)cc1 (centres undefined)	107.5	-4.7	-2.84*	108.2
O=C(CN1CCOCC1)Nc1ccc(Oc2ccccc2)cc1	89.0	3.3	0.52	93.0
Cc1ccc(C)c(Cn2cnc3c(cnn3C(C)(C)C)c2=O)c1	66.6	61.0*	-0.028	64.9
CC(C)CNC(=O)COC(=O)CNC(=O)c1cc(Cl)cc([N+](=O)[O-])c1	88.5	4.1	/	90.6
O=C(N/N=C/c1ccccn1)c1ccc(N/N=C/c2ccccn2)cc1	/	-0.3	/	/
Cc1cccc2nc(CSc3ccc(Cl)cc3)cn12	/	73.2*	/	/
CCCOC(=O)c1cccc(Nc2nc(-c3cccnc3)nc3ccccc23)c1	7.3	12.0	/	3.6*
COc1ccc(/C=C2\CCCC3C2=NN(C(=O)c2ccco2)C3c2ccc(OC)c(OC)c2)cc1OC (centres undefined)	5.6*	-6.3	1.46	2.5*
COc1ccccc1C(=O)N/C(=C\c1ccc(Br)cc1)C(=O)NCCO	95.0	-6.6	0.301	94.1
Cc1c(NC(=S)NC(=O)c2ccco2)cccc1-c1nc2ncccc2o1	/	-5.4	/	/
Cc1cccc(C(=O)NNC(=O)c2ccccc2)c1	84.4	-7.6	/	96.8
SMILES	bCat KO growth	WT yeast gro inh	DAT uptake mod	PTEN del growth
O=C(NCc1ccc2[nH]c3c(c2c1)CCCC3)c1ccc(S(=O)(=O)N2CCCCC2)cc1	71.6	2.1	0.533	69.8
Cc1cc(C)c(NC(=S)NC(NC(=O)c2ccccc2)C(Cl)(Cl)Cl)c(C)c1 (centres undefined)	7.4	22.2	/	3.9
Cc1ccc(SCc2cn3c(C)csc3n2)cc1	94.5	73.9*	0.454	94.0
Cc1csc(NC(=O)c2cccn2C)n1	83.0	84.9*	0.368	69.0
CN(C1=NC(=O)C(CC(=O)Nc2ccc(Br)cc2)S1)c1ccc(O)cc1 (centres undefined)	36.0	2.4	-4.01*	42.0
Cc1ccc(-c2nc(NC(=O)CSc3nnc4scc(-c5ccccc5)n34)ns2)cc1	/	7.3	2.55*	/
CCC(=O)N1CC2(CC(c3cccc(NC(=O)COc4ccc(Cl)cc4)c3)=NO2)C[C@@H]1C(N)=O (some centres undefined)	/	/	-0.717	/
Nc1ncnc2c1nc(Br)n2[C@@H]1O[C@@H]2COP(=O)(O)O[C@H]2[C@H]1O	/	/	0.219	/
CCCn1c(SCC(=O)NCCc2ccc(Cl)cc2Cl)n[nH]c1=O	99.8	-19.9	3.37*	96.2
Cc1ccc(N2C(=O)C(O)(C(F)(F)F)C3=C2CC(C)(C)CC3=O)cc1 (centres undefined)	90.4	-6.1	/	85.4
O=C(COC(=O)Cc1ccc(Br)cc1)NC12CC3CC(CC(C3)C1)C2	103.6	83.9*	-1.22	108.9
CCCCN(C(=O)c1cccc2c(=O)c(C)c(-c3ccccc3)oc12)c1ccccc1	12.0	78.0*	/	15.8
CC(=O)Nc1ccc(-c2csc(Nc3ccc(Cl)cn3)n2)cc1	/	19.2	/	/
COCc1c(CCl)cnc(C)c1O	/	-6.0	/	/
CC(=O)N1c2ccccc2C(C)(c2ccccc2)CC1(C)C (centres undefined)	84.8	31.6	0.178	77.2
Cc1cc(C)c2c(=O)[nH]c(SCc3ccc([N+](=O)[O-])cc3)nc2n1	/	-3.8	/	/
Cc1ccc2cc(C(c3nnnn3C3CCCC3)N3CCN(c4ccc(F)cc4)CC3)c(=O)[nH]c2c1 (centres undefined)	93.4	-13.0	3.73*	88.2
Nc1nc(SCC(=O)Nc2cc(-c3ccccc3)nn2-c2ccccc2)n[nH]1	90.3	-1.1	1.36*	85.8
COc1ccc(C(=O)COC(=O)c2ccc(NC(=O)c3ccccc3)cc2)cc1	1.1*	43.5	-0.00404	33.4
C[C@@H](C[C@@H](O)[C@H](O)C(C)(C)O)[C@@H]1CC[C@]2(C)C3=CC[C@H]4C(C)(C)C(=O)CC[C@]4(C)[C@H]3CC[C@@]12C	11.1	60.3*	1.55	25.5
CCOC(=O)c1ccc(NC(=S)N2CCSC2c2ccc(Cl)cc2)cc1 (centres undefined)	75.2	59.8*	/	63.9
CCOc1cc(/C=N/NC(=O)COc2ccccc2C)ccc1OC(=O)c1cccs1	89.5	64.9*	0.726	83.4
COc1ccc(C(c2nnnn2Cc2cccs2)N2CCN(c3ccccc3F)CC2)cc1OC (centres undefined)	77.8	13.7	-0.531	75.9
Cc1ccc(N(CC(=O)NCCSc2ccccn2)S(=O)(=O)c2ccc(F)cc2)cc1	/	-5.2	/	/
Cc1cc(C(F)(F)F)nn1CC(=O)N(C)C1CCCCC1	/	/	-0.551	/
SMILES	bCat KO growth	WT yeast gro inh	DAT uptake mod	PTEN del growth
Cc1nc(CSc2ccc(Cl)cc2)cc(NCc2ccccc2)n1	88.4	53.8	0.31	85.8
Cn1c(/N=C/c2cc(Cl)ccc2O)nc2ccccc21	93.4	7.4	0.176	81.8
CCNC(=O)NC(=O)C(C)OC(=O)Cc1coc2cc3c(cc12)CCC3 (centres undefined)	/	10.3	/	/
FC(F)(F)c1nc(N2CCCC2)ncc1-c1nnnn1-c1ccc(Cl)cc1	20.6	58.9*	-0.671	27.8
CCN(C(=O)CN1CCOCC1)C1(C)C(=O)c2ccccc2C1=O	105.4	-2.7	/	104.7
CCC1(C)OCC(Cn2c3ccccc3c3ccccc32)O1 (centres undefined)	77.0	60.9*	0.0928	91.8
CCOc1ccc(C(C)NC(=S)NC2CCCCC2)cc1 (centres undefined)	/	72.5*	/	/
Cc1ccc(CNc2nc(N)c([N+](=O)[O-])c(NCc3ccccc3)n2)cc1	96.6	15.0	/	95.2
CC1CCC(C(C)C)C(OC(=O)Cn2c(-c3ccc(F)cc3)[n+](C)c3ccccc32)C1 (centres undefined)	2.0*	23.2	/	1.5*
Cc1ccc(-c2cc(-c3ccccc3)c(C#N)c(N)n2)o1	88.9	64.9*	-0.559	73.2
NC(=O)c1c(NC(=O)COC(=O)c2ccc(S(=O)(=O)Nc3ccccc3)cc2)sc2c1CCCC2	/	-18.8	/	/
CCCNC(=O)C1CC(=O)N(c2ccc(OCC)cc2)C1 (centres undefined)	/	11.9	/	/
CCOC(=O)CCN(Cc1sccc1C)S(=O)(=O)c1ccc(F)cc1	96.7	11.4	3.79*	86.6
Cc1cccc(NC(=O)c2nc[nH]c2C(=O)N[C@@H](CC(C)C)C(=O)OC(C)(C)C)c1	/	/	2.75*	/
CSc1nc(C(=O)N2CCc3c([nH]c4ccccc34)C2c2ccccn2)cs1 (centres undefined)	/	58.9*	/	/
